Source: PubChem (Sanford-Burnham Center for Chemical Genomics)
Only some compounds are listed: those with a hit (about 4% of all), similar ones and a draw of the others.
TROY NFkB inh = inhibitors of TROY-driven NF-kB signaling, primary screen, Q293 LMP1-TROYcd cells, NF-kB luciferase, uHTS. Q293 LMP1-TROYcd NF-kB luciferase reporter, 4 h. hit rate 0.98% among 360,000. AID 1347056, 2019. inhibition, % at 10 µM;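 active = compounds whose plate-normalised and pattern-corrected inhibition of the luciferase reporter signal at the single screening dose is 50% or more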
Peg3 prom inh = Peg3 promoter-driven luciferase inhibitors, primary screen, cell-based, HeLa, luciferase luminescence. hit rate 1.7% among 360,000. AID 588405, 2011. HeLa PEG-Prom luciferase reporter, overnight. inhibition, % at 20 µM;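 active = inhibition of at least 50% at 20 µM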
TWEAK-Fn14 inh = inhibitors of TWEAK-Fn14 signaling, primary screen, luciferase reporter cells, uHTS | AID 1159606, 2016 | inhibition, % at 10 µM | hit rate 2% among 360,000 | TWEAK-stimulated Fn14 reporter cells, luciferase luminescence, 8 h; in the data active = inhibition above about 50%
CF NFkB block = inhibitors of PAF-induced NF-kB signaling, primary screen, cell-based, GFP fluorescence, uHTS. inhibition, % at 5 µM. AID 588850, 2011. KKLEB NF-kB-GFP reporter, GFP fluorescence overnight. hit rate 0.86% among 360,000;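 active = at least 50% inhibition at 5 µM, scaled per plate between neutral and stimulator controls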;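 note: PAF is a Pseudomonas aeruginosa culture filtrate used as stimulus; plate controls were PAF-stimulated DMSO wells for no effect and unstimulated DMSO wells for full effect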
HIF-2a inh = HIF-2a reporter inhibitors, primary screen, luminescence, 786-0 RCC cells; 786-0 RCC cells HIF-2a reporter, luciferase luminescence, overnight; inhibition, % at 18.8 µM; hit rate 0.72% among 360,000; AID 624352, 2012;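 active = inhibition of the luminescence signal of 40% or more relative to plate controls, in a single-dose primary screen at 18.75 µM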
KKLEB cytotox = cytotoxicity in KKLEB CF airway cells, primary screen, cytotoxicity control for CF NF-kB inhibitor project, cell-based, uHTS, fluorescence assay plates. KKLEB CF airway cells viability, ATPlite luminescence, overnight; stronger effect = lower value; cells stimulated with P. aeruginosa culture filtrate. activity change (cytotoxicity), % at 5 µM. hit rate 0.36% among 360,000. AID 602141, 2011;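 active = corrected activity change at or below -50% at 5 µM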
Numbers without * were called inactive.

How did CCn1cc(C(=O)NCc2ccco2)c(=O)c2cc(S(=O)(=O)N3CCC(C)CC3)ccc21 do in these assays?
TROY NFkB inh: 20; Peg3 prom inh: 18; TWEAK-Fn14 inh: 18; CF NFkB block: -16; HIF-2a inh: 29; KKLEB cytotox: -5

How did O=C(c1ccc(F)cc1)C(CN1CCOCC1)c1ccccc1 (centres undefined) do in these assays?
TROY NFkB inh: 22; Peg3 prom inh: 105*; TWEAK-Fn14 inh: 74*; CF NFkB block: 90*; HIF-2a inh: 30; KKLEB cytotox: -68*

Results for CC(CC(=O)N(CCC1=CCCCC1)c1c(N)n(Cc2ccccc2)c(=O)[nH]c1=O)c1ccccc1 (centres undefined) ?
TROY NFkB inh: 20; Peg3 prom inh: 87*; TWEAK-Fn14 inh: 22; CF NFkB block: -12; HIF-2a inh: -6; KKLEB cytotox: 5

How did Cc1c(Br)c([N+](=O)[O-])nn1CCCC(=O)Nc1sc2c(c1C(N)=O)CCC(C)C2 (centres undefined) do in these assays?
TROY NFkB inh: 20; Peg3 prom inh: -6; TWEAK-Fn14 inh: -14; CF NFkB block: -6; HIF-2a inh: -6; KKLEB cytotox: 6

What do the screens show for `CC(C)C(=O)Nc1ccc(NC(=O)c2ccccn2)cn1`?
TROY NFkB inh: 42; Peg3 prom inh: 26; TWEAK-Fn14 inh: 76*; CF NFkB block: 2; HIF-2a inh: 26; KKLEB cytotox: 3

What do the screens show for `Cc1c(C(=O)N2CCN(c3ccccn3)CC2)sc2ncnc(N3CCN(c4ccccc4)CC3)c12`?
TROY NFkB inh: 3; Peg3 prom inh: 22; TWEAK-Fn14 inh: 8; CF NFkB block: 1; HIF-2a inh: 13; KKLEB cytotox: -4

What do the screens show for `O=C(COc1ccccc1-c1ccccc1)N/N=C/c1ccc2ccccc2c1`?
TROY NFkB inh: 28; Peg3 prom inh: 32; TWEAK-Fn14 inh: 2; CF NFkB block: 62*; HIF-2a inh: 21; KKLEB cytotox: -39

What do the screens show for `CCCc1nnc(NC(=O)C(=O)NCCN(CC)CC)s1`?
TROY NFkB inh: 54*; Peg3 prom inh: 6; TWEAK-Fn14 inh: 19; CF NFkB block: 6; HIF-2a inh: 8; KKLEB cytotox: 2

Results for CC12CCC(=O)C=C1CCC1C3CC(O)C(O)(C(=O)CO)C3(C)CC(O)C12F (centres undefined) ?
TROY NFkB inh: 24; Peg3 prom inh: -6; TWEAK-Fn14 inh: 1; CF NFkB block: 78*; HIF-2a inh: 13; KKLEB cytotox: -7

How did O=C(CCC(=O)OCC(F)(F)C(F)F)Nc1ccc(Cl)cc1 do in these assays?
TROY NFkB inh: 8; Peg3 prom inh: 63*; TWEAK-Fn14 inh: 4; CF NFkB block: 6; HIF-2a inh: 3; KKLEB cytotox: -1

Results for O=C(NCc1cccs1)c1nc2c(nnn2Cc2ccccc2Cl)c(=O)[nH]1 ?
TROY NFkB inh: 83*; Peg3 prom inh: 104*; TWEAK-Fn14 inh: 96*; CF NFkB block: 88*; HIF-2a inh: 76*; KKLEB cytotox: -76*

How did Cc1ccc(N=Nc2ccc(O)c3ncccc23)cc1 do in these assays?
TROY NFkB inh: -33; Peg3 prom inh: 28; TWEAK-Fn14 inh: -81; CF NFkB block: 16; HIF-2a inh: 7; KKLEB cytotox: -9

What do the screens show for `Cc1cc(C(=O)CSc2nc3ccccc3c(=O)[nH]2)c(C)n1CC1CCCO1` (centres undefined)?
TROY NFkB inh: 42; Peg3 prom inh: -292; TWEAK-Fn14 inh: 60*; CF NFkB block: -10; HIF-2a inh: -226; KKLEB cytotox: 8

What do the screens show for `O=C(CN1CCN(S(=O)(=O)c2ccc(Br)cc2)CC1)N/N=C/c1ccc(Cl)c([N+](=O)[O-])c1`?
TROY NFkB inh: 4; Peg3 prom inh: 93*; TWEAK-Fn14 inh: -5; CF NFkB block: 4; HIF-2a inh: 23; KKLEB cytotox: 4

How did CN(C)c1ccc(C(O)P(=O)(OCc2ccccc2)c2ccc(N(C)C)cc2)cc1 (centres undefined) do in these assays?
TROY NFkB inh: 1; Peg3 prom inh: 18; TWEAK-Fn14 inh: 14; CF NFkB block: -17; HIF-2a inh: 17; KKLEB cytotox: 16

What do the screens show for `Cc1nc(Nc2nc3c(c(=O)[nH]2)CCC3)nc2ccccc12`?
TROY NFkB inh: -36; Peg3 prom inh: 86*; TWEAK-Fn14 inh: 69*; CF NFkB block: 65*; HIF-2a inh: -82; KKLEB cytotox: -3

Results for CCCCC[C@@H]1CCCCC[C@H](O)C[C@H](O)[C@@H](O)/C=C/C(=O)O1 ?
TROY NFkB inh: -3; TWEAK-Fn14 inh: -25; HIF-2a inh: 22

How did Cc1[nH]c(-c2ccc3c(c2)OCO3)nc1C(=O)O do in these assays?
TROY NFkB inh: -8; Peg3 prom inh: 12; TWEAK-Fn14 inh: -14; CF NFkB block: 17; HIF-2a inh: 7; KKLEB cytotox: -22

How did COc1ccc(N)c2c1OCCC2=O do in these assays?
TROY NFkB inh: 5; Peg3 prom inh: 19; TWEAK-Fn14 inh: 1; CF NFkB block: -4; HIF-2a inh: 1; KKLEB cytotox: 12

Results for CCCCN1C(=O)c2ccc(C(=O)Nc3ccc(C)c(S(=O)(=O)N(C)C)c3)cc2C1=O ?
TROY NFkB inh: 55*; Peg3 prom inh: 36; TWEAK-Fn14 inh: 91*; CF NFkB block: -20; HIF-2a inh: 16; KKLEB cytotox: 24

What do the screens show for `Cc1cccc(S(=O)(=O)Nc2nc3ccccc3nc2Nc2ccc3c(c2)OCO3)c1`?
TROY NFkB inh: 64*; Peg3 prom inh: 33; TWEAK-Fn14 inh: 42; CF NFkB block: 8; HIF-2a inh: 0; KKLEB cytotox: -4

Results for CCOc1ccc(Nc2cc(C)nc(N3CCOCC3)n2)cc1 ?
TROY NFkB inh: 2; Peg3 prom inh: -20; TWEAK-Fn14 inh: -8; CF NFkB block: 12; HIF-2a inh: -20; KKLEB cytotox: 0

Results for O=C(c1cc(-c2ccc(Cl)cc2Cl)on1)N1CCCC1 ?
TROY NFkB inh: 48; Peg3 prom inh: -61; TWEAK-Fn14 inh: 70*; CF NFkB block: -5; HIF-2a inh: -36; KKLEB cytotox: -26

What do the screens show for `CC(=O)OC1CC2(C)C(C(C)=O)CCC2C2CCC3=CC(=O)CCC3(C)C12` (centres undefined)?
TROY NFkB inh: 11; Peg3 prom inh: 7; TWEAK-Fn14 inh: 4; CF NFkB block: 20; HIF-2a inh: 14; KKLEB cytotox: -18

Results for CC(NC(=O)c1ccccc1)c1nnc(SCc2nc3ccccc3c(=O)[nH]2)n1C (centres undefined) ?
TROY NFkB inh: -1; Peg3 prom inh: 5; TWEAK-Fn14 inh: -9; CF NFkB block: -11; HIF-2a inh: 4; KKLEB cytotox: 11

Results for COc1ccc(C(CNC(=O)c2ccc(S(=O)(=O)N3CC(C)CC(C)C3)cc2)N(C)C)cc1 (centres undefined) ?
TROY NFkB inh: -4; Peg3 prom inh: 71*; TWEAK-Fn14 inh: 6; CF NFkB block: 19; HIF-2a inh: -1; KKLEB cytotox: -17
